Source: PubChem BioAssay (National Center for Advancing Translational Sciences (NCATS))
The list is not random: actives were taken first. Their share in the collection is about 19%.
HepG2 tox: counter-screen for TGF-b inhibitors: cytotoxicity in HepG2 cells. Potency, µM (top dose mostly 46.1 µM), most hits filed as cytotoxic. HepG2 CAGA-GFP viability, ATP luminescence, 18 h. 410,000 compounds, 0.76% hits
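HepG2 CAGA-GFP cells (1000/well, DMEM with 1% FBS) received compound, then TGF-beta at 500 pg/mL final, and were incubated 18 hours at 37 degrees C. Viability was read by CellTiter-Glo luminescence. Media-only wells were set as complete cell-killing and DMSO as no toxicity.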
ASM inhibitor: inhibitors of human secretory acid sphingomyelinase; Potency, µM (top dose mostly 57.5 µM), hits mostly inhibitors; AID 504937; placental ASM, HMU-PC fluorogenic substrate, 60 min; 340,000 compounds, 0.006% hits
Target sequence (P17405 47-631 limits assumed): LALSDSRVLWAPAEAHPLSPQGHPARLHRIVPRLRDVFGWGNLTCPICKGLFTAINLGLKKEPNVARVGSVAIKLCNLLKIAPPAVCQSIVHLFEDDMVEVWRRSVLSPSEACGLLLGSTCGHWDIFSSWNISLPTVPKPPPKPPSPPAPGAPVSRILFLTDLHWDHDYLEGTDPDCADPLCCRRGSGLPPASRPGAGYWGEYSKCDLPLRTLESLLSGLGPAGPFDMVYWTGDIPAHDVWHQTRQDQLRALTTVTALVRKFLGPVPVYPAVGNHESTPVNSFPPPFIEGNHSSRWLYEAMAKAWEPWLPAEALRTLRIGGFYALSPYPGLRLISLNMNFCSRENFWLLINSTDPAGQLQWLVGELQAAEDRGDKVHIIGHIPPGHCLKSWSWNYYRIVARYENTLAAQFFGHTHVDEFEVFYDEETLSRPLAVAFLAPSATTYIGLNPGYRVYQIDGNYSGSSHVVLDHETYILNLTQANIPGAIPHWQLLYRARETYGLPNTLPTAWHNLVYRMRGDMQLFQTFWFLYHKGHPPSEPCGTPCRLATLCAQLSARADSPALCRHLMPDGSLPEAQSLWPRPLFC
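Steps: dispense placental human ASM, pin compound, wait 10 min at room temperature, add HMU-PC0 substrate at 9 uM final, incubate 60 min at 37 °C, add stop solution raising pH to 10, read fluorescence.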
TGFb inhibitor: TGF-b pathway inhibition. Potency, µM (doses to about 46.1 µM), hits mostly inhibitors. AID 588855. 410,000 compounds, 1.2% hits. HepG2 CAGA-GFP TGF-b/SMAD3 reporter, GFP fluorescence, 18 h; TGF-beta stimulated, 500 pg/mL final; also: nearly all actives have a fitted effect of over 65% in size
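Per well, imaged GFP fluorescence of HEPG2 CAGA-GFP cells gives the signal; cells get compound, then TGF-beta (500 pg/mL final), 18 h at 37 degrees C; %Activity versus -TGF-beta and +DMSO controls.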
DT40 TDP1 no CPT: qHTS for Inhibitors of human tyrosyl-DNA phosphodiesterase 1 (TDP1): qHTS in cells in absence of CPT; 420,000 compounds, 15% hits; DT40 Tdp1-/- hTDP1 cells, no CPT, ATP luminescence, 48 h; Potency, µM (doses to about 46.2 µM), usual class: inhibitors; also: nearly all actives have a fitted effect of over 55% in size
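Readout: luminescence from CellTiter-Glo after 30 min in the dark at RT. Cells: DT40 Tdp1-/- with stable hTDP1, 400/well. Exposure: compounds alone, ≥48 hr, 37 °C.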
TDP1 cell CPT: DT40-hTDP1 cell growth loss with CPT. chicken DT40 Tdp1-/-;hTDP1 cells + 20 nM CPT, ATP luminescence, 48 h. Potency, µM (top dose mostly 46.2 µM), usual class: inhibitors. 420,000 compounds, 12% hits. AID 686979; also: nearly all actives have a fitted effect of over 55% in size
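Chicken DT40 Tdp1-/- cells stably complemented with human TDP1 were seeded at 400 cells/well in medium containing 20 nM camptothecin, exposed to pin-transferred compounds, and grown at 37 °C for at least 48 hr. Viability was read as ATP luminescence.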
IL-1B inflam inh: blocks inflammasome-driven IL-1 beta release. THP-1 LPS/ATP IL-1B secretion, AlphaLISA, 16 h; stronger effect = lower value. activity change, % at 57.5 µM. 360,000 compounds, 4.7% hits. AID 743279; in the data active = activity change below about -50%; inconclusive = mostly about -30% to -49%
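Secreted IL-1B measured by AlphaLISA bead assay after 16 h compound exposure of THP-1 cells; compounds (final up to 57.5 uM) added 1 h before LPS (250 ng/mL) and ATP (1.25 mM) stimulation; lower signal means less secretion.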
A number is an active result; - = inactive; ? = inconclusive; . = no result given; [ ] = another dose, or the depositor's remark. Unless noted, calls follow the shape of the dose curve; as a rule, active = well fitted curve in the direction sought with a large enough effect; inconclusive = small, poorly fitted or top-dose-only effect, or another doubt; inactive = no such curve, though single readings can be large; an effect the other way counts as inactive or inconclusive.

SMILES | HepG2 tox | ASM inhibitor | TGFb inhibitor | DT40 TDP1 no CPT | TDP1 cell CPT | IL-1B inflam inh
CCc1cccc(C)c1NC(=O)CN1CCN(Cc2ccccc2Cl)S1(=O)=O | - | . | ? | 25.9µM | ? | .
CCc1ccc2nc(N3CCN(C(=O)c4ccco4)CC3)sc2c1 | - | . | - | ? | ? | .
CC1(C)Cc2c(sc3c2c(=N)n(Cc2ccco2)c(=O)n3CC(=O)Nc2ccc(Cl)cc2)CO1 | - | - | - | ? | ? | -80.2
O=P(O)(O)OC[C@H]1O[C@](O)(COP(=O)(O)O)[C@@H](O)[C@@H]1O | . | . | . | - | - | .
CCC/C(O)=C1\C(=O)CC(C)(C)CC1=Nc1cccc([N+](=O)[O-])c1 | - | - | - | ? | ? | -
COc1cc2cc(CCCOC(=O)c3ccc(F)cc3)oc(=O)c2cc1OC | - | - | - | - | - | -
COc1ccc(-c2ccc(CN3C(C)C(=O)N(Cc4cn(Cc5ccco5)nn4)CCS3(=O)=O)cc2)cc1 (stereo not given) | - | . | - | 23.1µM | 20.6µM | -
COc1ccc(-n2ccc(-c3nn(-c4cccc(C(F)(F)F)c4)ccc3=O)n2)cc1 | - | - | - | 18µM | ? | -
CCc1ccc(CNC(=O)C2CCCN(c3nnc(C)c4c(C)n(-c5ccc(OC)cc5)nc34)C2)cc1 (stereo not given) | 10µM | . | 11.2µM | 3.26µM | 4.61µM | .
Cc1ccc(F)c(C(=O)N2CCCC(C)(C(=O)NS(=O)(=O)C3CC3)C2)c1F (stereo not given) | - | . | - | 5.8µM | 6.5µM | -
O=C(NCc1ccccc1)c1ccc(OC2CSC2)cc1 | - | - | - | - | - | -
O=C(CNC(=O)c1ccncc1)N/N=C/c1ccc(O)cc1O | - | - | - | 18µM | ? | -
Cc1nn(C)c2c1c(-c1ccccc1)cc(=O)n2Cc1ccccc1F | - | . | - | - | ? | .
CCC(C)NC(=O)CSc1nc2n[nH]c(C)c2c(=N)n1-c1ccc(OC)cc1 (stereo not given) | - | - | ? | 18µM | 16µM | -
Cc1sc2ncnc(SCC(=O)NC3CC3)c2c1C | - | - | - | - | - | -
CC1CCc2nn(CC(=O)Nc3cccc(C(F)(F)F)c3)c(=O)cc2C1 (stereo not given) | - | . | - | ? | ? | .
O=C(Cn1nc(-c2ccc(Cl)cc2)c2ccccc2c1=O)Nc1cccc(C(F)(F)F)c1 | - | . | 11.2µM | ? | ? | .
C[C@]12C(=O)N(c3ccc(F)cc3)C(=O)N1[C@H]1c3ccccc3OC[C@@H]1[C@H]2c1ccccc1 | - | - | ? | ? | - | -
CC(=O)c1cccc(S(=O)(=O)N2CCCC(c3nc4c(nnn4Cc4ccc(C)cc4)c(=O)[nH]3)C2)c1 (stereo not given) | - | - | - | - | ? | -55
CC(C)CCNC(=O)CN1C(=O)CSc2ccc(S(=O)(=O)N3CCC(C)CC3)cc21 | - | . | - | ? | ? | .
Cc1ccc(C(C)C)c(OCC(=O)Nc2cccc(NC(=O)c3ccco3)c2)c1 | - | . | ? | 21µM | ? | .
Cc1cc(=O)oc2cc(OCC(=O)N3CC[C@@]4(O)CCCC[C@H]4C3)ccc12 | - | - | - | - | - | -
CC(C)CC(NC(=O)C1CCC(C)CC1)C(=O)N1CCN(c2ccccn2)CC1 (stereo not given) | - | - | - | 23.1µM | 16.4µM | -
COc1ccc(S(=O)(=O)NCCc2nnc3ccc(SCC(=O)Nc4cc(C)cc(C)c4)nn23)cc1 | - | . | - | ? | 21µM | .
O=C(Cn1ncc(Cl)c(Cl)c1=O)NC1CCCCC1 | - | - | - | 15µM | 10µM | -100
SMILES | HepG2 tox | ASM inhibitor | TGFb inhibitor | DT40 TDP1 no CPT | TDP1 cell CPT | IL-1B inflam inh
CC(=O)Nc1cc[n+](C(C)C(=O)c2ccc(Br)cc2)cc1 (stereo not given) | - | - | - | ? | - | -
CC(NC(=O)Cc1ccc(S(=O)(=O)N2CCOCC2)s1)c1ccc(Cl)cc1Cl (stereo not given) | - | . | - | ? | ? | -
Cc1cc(C(=O)N/N=C/c2cc(Br)ccc2OC(=O)c2ccccc2Cl)n[nH]1 | - | - | - | 4.6µM | 5.8µM | -
CN1CCN(C(=O)c2ccc(CNS(=O)(=O)c3ccc(F)c(Cl)c3)cc2)CC1 | - | - | - | - | ? | -
Cc1cccc(NC(=O)C2C(c3ccccc3)C2(Cl)Cl)c1 (stereo not given) | - | - | ? | 13µM | ? | -
CCN(CC)c1ccc(S(=O)(=O)N2CCOCC2)cc1NC(=O)COC(=O)/C=C/c1ccc(O)c(OC)c1 | - | - | - | 20.6µM | ? | -
CCc1c(-c2cccc(Br)c2)ncn1Cc1cccc(-c2ccccc2)c1 | . | . | . | 23µM | ? | -95
O=C1C2C3c4ccccc4C(c4ccccc43)C2C(=O)N1/N=C/c1cccc(O)c1 (stereo not given) | - | - | - | ? | 20.6µM | -
CCOc1ccc(NC(=O)CSc2nc3ccccc3nc2N2CCOCC2)cc1 | - | - | - | 13µM | 20.6µM | -
COCCNC(=S)N(CCc1c(C)[nH]c2ccc(F)cc12)Cc1cccnc1 | - | - | - | - | - | -
O=C(COC(=O)c1ccccc1)Nc1cccc(S(=O)(=O)N2CCCCC2)c1 | - | - | ? | - | - | -
COc1ccnc(CSC(N)=Nc2ccccc2C(F)(F)F)c1 | - | - | - | 15µM | 26µM | -
C=CCc1ccc(O)c(-c2cc(CC=C)ccc2O)c1 | - | - | ? | 21µM | 15µM | -
CC(=O)c1ccc(N2C(=O)C3C(C2=O)C(C(=O)c2ccc(Cl)cc2)N2CCCC32)cc1 (stereo not given) | - | - | - | 10µM | 8.2µM | -109
Oc1nc(Nc2ccc(F)cc2)sc1/C=C1\C=Nc2ccccc21 | - | - | ? | - | ? | -78.1
CN(C)CCCNC(=O)c1ccccn1 | - | - | - | - | - | -
CCOC(=O)c1ccc(N2C(=O)CC(N(C)CCc3ccc(OC)c(OC)c3)C2=O)cc1 (stereo not given) | - | - | - | ? | 16µM | -
O=[N+]([O-])c1cccc(-c2nnn(C34CC5CC(CC(C5)C3)C4)n2)c1 | - | - | - | 18.4µM | ? | -
O=S(=O)(NCC1(N2CCOCC2)CCCCC1)c1ccc(F)c(F)c1F | - | - | - | ? | 10µM | -
O=c1c(CCc2ccccc2)nc2cnc(N3CCOCC3)nc2n1Cc1cccs1 | . | . | . | - | - | .
Cc1ccc(N2CCN(/N=C/C3=C(N4CCOCC4)C(=C\c4ccccc4)/CC3)CC2)cc1 | - | - | - | - | - | -
CN(C)CCNC(=O)c1cccc(S(=O)(=O)Nc2ccccc2F)c1 | - | - | - | - | - | -
Cc1ccc(S(=O)(=O)N(CC(=O)NCCSc2ccccn2)c2ccc(C)c(C)c2)cc1 | - | - | - | ? | ? | -53.4
O=C(C[C@@H]1C/C=C\C[C@H](Cc2ccc(F)cc2)C(=O)OC[C@H]2CCCN2C1=O)N[C@H](CO)Cc1ccccc1 | - | - | - | 14.6µM | 13µM | -
CSc1ncccc1C(=O)N1CCOc2ccc(C(C)(O)CCn3cccn3)cc2C1 (stereo not given) | . | . | . | - | - | .
